# Tgondii IFNg: inhibitors of Toxoplasma gondii growth with IFN-gamma; activity change, negative = inhibition, % (test concentration not listed); AID 1259416; 69,000 compounds, 3.8% hits; Toxoplasma gondii growth in IFN-gamma-treated host cells; hits give low values; in the data active = activity change below about -70%, passing the limit was not always enough;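 note: host cells are HeLa cells infected with Toxoplasma gondii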
# * marks the source's active call; other numbers are inactive results; ! = not active in a repeat. This excerpt belongs to a sample that is enriched for hits.
SMILES,Tgondii IFNg
O=C(NCCc1csc(-c2ccccc2)n1)[C@H]1CSCN1S(=O)(=O)c1ccc(F)cc1,-10.0
COc1cccc(NC(=O)C(=O)NCCc2sc(-c3ccc(C)cc3)nc2C)c1,57.8
CC(C)S(=O)(=O)c1cscc1NC(=O)Nc1ccccc1,-1.2
O=C(c1cn(-c2ccccc2)nc1-c1ccc(Cl)cc1)N1CC[C@H](O)[C@@H](O)C1,-19.4
C[C@H](CO)N1C[C@H](C)[C@@H](CN(C)C(=O)Nc2cccc(F)c2)Oc2cc(C#CC3(O)CCCC3)ccc2S1(=O)=O,-93.3*
CCN1C(=O)N(Cc2cccc(OC)c2)C(=O)C12CCN(Cc1cnn(C)c1C)CC2,0.5
c1ccc(-c2ncn(CC3CCCO3)c2-c2ccc(-n3cncn3)cc2)cc1 (configuration not stated),12.6
CN1CCN(c2cc(-c3cccnc3)nc3ccccc23)CC1,-15.5
COc1ccc(S(=O)(=O)N2CCc3nc(-c4ccc(OC)c(OC)c4)sc3C2)cc1,-32.1
O=C(Nc1cc(Cl)c(-n2cccc2)cc1Cl)c1ccc(Cl)cc1,44.9
Fc1cccc(CN(Cc2cncn2Cc2ccccc2)CC2CCCO2)c1 (configuration not stated),-92.9*
CCOC(=O)C1CN(S(=O)(=O)c2ccc(C)cc2)c2ccccc2O1 (configuration not stated),43.5
c1csc(-c2nnc(Cc3ccncc3)c3ccccc23)c1,-90.9*
O=C(c1ccccc1Cn1cccn1)N1CCN(c2nc3ccccc3s2)CC1,-56.7
CC[C@@H]1N(CCOCc2ccccc2)CCC[C@@]12CCC(=O)N2,-10.6
CCc1ccc(NC(=O)N2CCC3(CC2)OC(C(=O)NCC(C)C)Cn2ccnc23)cc1 (configuration not stated),60.3
Cn1c2c(c3cc(-c4cccc5c4CCNC5)ccc31)CCCC2=O,-81.1*
CCc1nc(OCC(=O)NCc2ccc(C)cc2)c2ccccc2n1,-4.9
Cc1ccc(-c2nc(C(=O)NC(C)C)c3n2CCCCC3)cc1,-78.1*
CN1CCN(c2ncnc3ccc(-c4cccc(-c5ccn[nH]5)c4)cc23)CC1,-79.2*
CN(C)CCNC(=O)c1cc(-c2cnc(NCc3ccccc3)nc2)cn1C,-36.5
COc1ccc(NC(=O)CC(C)Nc2n[nH]c3nc(C)cc(C)c23)cc1 (configuration not stated),-10.2
COc1ccc(-c2nccn2C2CCCC2)cc1Cn1cccn1,1.7
O=C(NCCCl)N(CCCl)[NH2+][O-],38.0
COc1cccc(-c2ccc3c(c2)O[C@@H](CN(C)Cc2cccnc2)[C@@H](C)CN([C@@H](C)CO)S3(=O)=O)c1,-54.6
SMILES,Tgondii IFNg
CCN(CC)CCNC(=O)c1ccccc1I,12.3
O=C(Cn1ncc2c(N3CCCC3)ncnc21)Nc1ccc(Cl)cc1F,-38.9
Cc1ccc(NC(=O)N2CCC(c3nc(C(=O)N4CCCC4)c(C)o3)CC2)c(Cl)c1,9.8
NC(=O)N/N=C/c1ccc([N+](=O)[O-])o1,-72.5*!
Cn1cnc2c1C(C(=O)O)CN(C(=O)c1ccc3c(c1)OCO3)C2 (configuration not stated),11.0
O=C1NC(C(=O)N2CCC(c3cc(Cc4ccccc4)[nH]n3)CC2)CO1 (configuration not stated),3.3
O=C(CN1CCCCC1)Nc1nc(-c2ccccc2)cs1,-5.2
CC(=O)C(C)(C)OC(=O)NCCc1ccc(Cl)cc1,-76.5*
Fc1cccc(CN2CCCC3(COCCN(CC4CC4)C3)C2)c1 (configuration not stated),-43.2
Cc1nc(SCC(=O)c2cc3c(ccc4ccccc43)oc2=O)c(C#N)c(C)c1C,155.5
O=C(CN1CCCC1Cn1cccn1)Nc1nc(-c2ccc(F)cc2)cs1 (configuration not stated),-77.2*
CCN1c2ccc(F)cc2C(=O)NC12CCN(C(=O)Cc1cccc(OC)c1)CC2,82.2
CO[C@H]1CN(C)C(=O)c2cc(NC(=O)c3nc4ccccc4s3)ccc2OC[C@H](C)NC[C@@H]1C,-16.7
CCC(C)NC(=O)c1nc(-c2cccc(F)c2)n2c1CCCCC2 (configuration not stated),-97.8*
COc1ccc(CC(=O)N2CCc3ncnc(NC4CC4)c3CC2)cc1,-69.0
Cc1ccc(NC(=O)CC(=O)NCc2ccc(CN3CCCC3)cc2)cc1,-21.0
CC(c1ccon1)N(C)C(=O)c1ccc(-c2ccccc2Cl)o1 (configuration not stated),51.1
Cc1nc(-c2ccccc2F)sc1C(=O)Nc1cnn(Cc2cccc(F)c2)c1,-89.2*
CC(C)CN1C[C@@H]2CCN(C(=O)NC3CCCC3)CC[C@H]2S1(=O)=O,-55.3
CC(C)(C)OC(=O)N1CCCN(C(=O)Nc2ccc(C(F)(F)F)cc2)CC1,-85.8*
CCN1C[C@]23CN(C(=O)C(C)C)C[C@@H](C[C@H]2S1(=O)=O)O3,2.6
COc1ccc(C2(CNCc3c(C(=O)N4CCCC4)nc4ccccn34)CCCC2)cc1,-11.3
CCOc1ccc(-c2nc3c(s2)CN(C(=O)Nc2cc(C)ccc2OC)CC3)cc1,-104.5*
Cc1nc(C(N)=O)c2c(n1)n(-c1ccc(F)cc1)c(=O)n2CC(=O)N1CCC(C)CC1,3.2
CC(C(=O)NC(Cc1ccsc1)c1cccnc1)N1C(=O)NC(C)(C)C1=O (configuration not stated),5.4
SMILES,Tgondii IFNg
COc1ccc(CN2CCC(O)(c3ccccc3F)CC2)cc1Cn1ccnc1C,-37.3
CC(C)c1ccc(S(=O)(=O)c2cnc(N3CCC(C(N)=O)(N4CCCCC4)CC3)nc2N)cc1,26.9
C[C@H](Oc1cc(-c2cnn(C3CCNCC3)c2)cnc1N)c1c(Cl)ccc(F)c1Cl,2.7
Cc1ncsc1CCC(=O)N(Cc1nccn1C)C1CC1,3.1
N#Cc1ccccc1N1CC2(CCCCN2CC2CC2)CC1=O (configuration not stated),6.4
Fc1ccc(CNc2nc(-c3nnc(-c4ccccc4)o3)nc3ccccc23)cc1,22.5
CN(C)C1CCN(C(=O)c2nc3c(s2)CCCN3Cc2ccccc2)C1 (configuration not stated),200.4
